Screening data deposited in PubChem by several laboratories.
The list is not random: actives were taken first. Their share in the collection is about 1.3%.
NCOA2 inhibitor – inhibition of GAL4-SRC2 driven luciferase reporter, primary screen, SRC2 inhibitor project, cell-based, luminescence. Nuclear receptor coactivator 2 (Homo sapiens), Q15596. HEK293 GAL4-SRC2 luciferase reporter. inhibition, % at 9 µM. 370,000 tested, 0.17% active;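 active means inhibition above the mean inhibition of all tested compounds plus 3 SD, set per campaign, cut at about 52% in these data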;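 further: 0% = DMSO treated cells and 100% = cells given Gossypol at 36 µM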
COUP-TFII inh – NR2F2 transcriptional activity inhibitors, primary screen, cell-based, luciferase reporter, HEK293T, luminescence. HEK293T NGFI-A luciferase reporter. 370,000 tested, 0.7% active. inhibition, % at 8.6 µM. AID 686940, 2013;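 active means inhibition above a per-plate cutoff, mean inhibition of test wells between control levels plus 3 SD, cut at about 38% in these data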;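 further: cells cotransfected with COUP-TFII expression vector driving the NGFI-A reporter; 0% = median of COUP-TF2 test wells and 100% = reporter-only cells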
SRC3 inh – SRC3 coactivator transcriptional activity inhibitors, primary screen, cell-based, luminescence; HEK293 GAL4-SRC3 luciferase reporter; AID 588352, 2011; 360,000 tested, 0.17% active; inhibition, % at 3.6 µM; Nuclear receptor coactivator 3 (Homo sapiens), Q9Y6Q9;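 active means inhibition above a per-campaign cutoff, the mean of all compounds plus 3 SD, cut at about 60% in these data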;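 further: 0% = DMSO-treated cells and 100% = gossypol-treated cells at 36 µM; higher means less SRC3-driven luciferase light from the GAL4 reporter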
LRH-1 inv ag – LRH-1 (NR5A2) inverse agonists, primary screen, cell-based, luminescence, HEK293T, StAR-luciferase reporter | LRH-1 transfected, 24 h | inhibition, % at 3.6 µM | 360,000 tested, 0.13% active;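 active means inhibition above the mean inhibition of all tested compounds plus 3 SD, cut at about 73% in these data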;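 further: 0% = DMSO wells and 100% = reporter-only cells lacking LRH-1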
Gli-Sufu antag – Gli-Sufu pathway antagonists, primary screen, luciferase luminescence, Sufu-KO-LIGHT cells, uHTS | inhibition, % at 5 µM | AID 588413, 2011 | Sufu-KO-LIGHT fibroblasts, Gli luciferase reporter luminescence | 340,000 tested, 0.74% active;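 active means inhibition above about 55%, limit read from the data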;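 further: 0% = DMSO-treated cells and 100% = wells with medium but no cells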
SRC1 inh – SRC1 coactivator transcriptional activity inhibitors, primary screen, cell-based, luminescence; 360,000 tested, 0.12% active; inhibition, % at 3.6 µM; HEK293 GAL4-SRC1 luciferase reporter; Nuclear receptor coactivator 1 (Homo sapiens), Q15788;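 active means inhibition above the campaign mean plus 3 SD, with each screening campaign given its own cutoff, cut at about 60% in these data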;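 further: 0% = DMSO treated cells and 100% = gossypol at 36 µM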
VP16 Luc counter – Gal4-VP16 luciferase reporter inhibitors, counter-screen for COUP-TFII antagonist project, cell-based, luminescence, HEK293; shares compounds with COUP-TFII inh; inhibition, % at 8.5 µM; 2,500 tested, 25% active; AID 687007, 2013; in the data active means inhibition above about 13%
COUP-TFII conf – NR2F2 transcriptional activity inhibitors, confirmation, cell-based, luciferase reporter, HEK293, triplicate | 2,500 tested, 45% active | AID 687008, 2013 | shares compounds with COUP-TFII inh | inhibition, % at 8.5 µM | HEK293 NGFI-A luciferase reporter, luminescence;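 active means mean inhibition over three repeats above a set limit taken from the earlier primary screen, cut at about 38% in these data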;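 further: 100% = cells given the luciferase reporter alone without the COUP-TF2 vector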
Numbers without * were called inactive; . = no result given.

SMILES	NCOA2 inhibitor	COUP-TFII inh	SRC3 inh	LRH-1 inv ag	Gli-Sufu antag	SRC1 inh	VP16 Luc counter	COUP-TFII conf
COC(=O)c1ccc(CN2CCc3ccc(NC(=O)c4ccncc4)cc3C2)cc1	41	48*	11	9	20	-32	6	30
COc1ccc(CN2CCN(Cc3ccc4ccccc4c3)CC2)cc1OC	33	41*	-8	7	-16	19	10	30
O=c1c(Cl)c(N2CCCCC2)cnn1-c1nc2ccccc2[nH]1	32	56*	30	-28	25	8	-40	-15
CC(=O)NC(=S)Nc1ccccc1C(=O)NC1CCCCC1	0	1	13	-32	-8	2	.	.
Cc1cccc(N2CCN(S(=O)(=O)c3cc(-c4cc(C)no4)ccc3C)CC2C)c1 (stereo not drawn)	26	34	30	14	15	30	.	.
O=C(NCc1ccccc1Cl)C1CCCN(c2nc3ccccc3o2)C1 (stereo not drawn)	3	2	.	.	.	.	.	.
CN(C)CCC(=O)N1C/C(=C/c2ccccc2)C(=O)/C(=C\c2ccccc2)C1	64*	79*	-6	81*	19	-58	81*	87*
COc1cccc(CN(C)C(=O)c2ccc(OCC(=O)Nc3cccc(C(F)(F)F)c3)c(OC)c2)c1	24	77*	45	36	11	28	8	76*
CN(C)S(=O)(=O)N1CCC(Oc2cccc(C(=O)NC3CCCCC3)c2)CC1	36	57*	15	18	42	34	-4	40*
Cc1cc(C)n(-c2ccc(C(=O)Nc3ccc(C)c(S(=O)(=O)N(C)C)c3)cc2)n1	12	48*	22	3	6	8	-4	24
CCC(C)NC(=O)CN(c1cc(Cl)ccc1OC)S(C)(=O)=O (stereo not drawn)	0	14	10	-9	-6	-2	.	.
O=C(N/N=C/c1sc(N2CCOCC2)nc1-c1ccccc1)c1cccc(S(=O)(=O)N2CCOCC2)c1	6	54*	72*	75*	0	66*	0	50*
Cc1cccc(N(CC(=O)NC(C)(C)C)C(=O)CCC(=O)Nc2nccs2)c1	1	7	3	4	-12	21	.	.
C[C@@H]1COc2cc(N3CCSCC3)ccc2S(=O)(=O)N1C	15	6	.	.	.	.	.	.
CC(=O)N1CCCC(c2cc(C(=O)Nc3ccccc3)no2)C1 (stereo not drawn)	44	41*	31	33	.	25	17*	59*
COC(=O)c1c(-c2ccc(N(C)C)cc2)sc2ccc(OC)cc12	61*	57*	-16	28	34	0	24*	49*
COc1cccc(CO[C@H]2C=C[C@@H](c3ccccc3)O[C@@H]2COC(C)=O)c1	7	-3	.	.	.	.	.	.
O=C(Nc1nncs1)c1cc2c(s1)CCC2	-81	-37	-55	-68	-47	-99	.	.
CCCC[C@H]1C2CC(OC(=O)Nc3ccc(Cl)cc3)C(C2)[C@H]2CCCCN21 (stereo partly drawn)	17	-7	.	.	.	.	.	.
COC(=O)[C@]12C[C@H](CC(=O)NCC34CC5CC(CC(C5)C3)C4)C(=O)N(CCC3=CCCCC3)C1=C[C@H](C(C)C)O[C@@H]2C1CC1	9	12	.	.	.	.	.	.
O=C(NCc1ccccc1)C1=C[C@H](C2CCCCC2)C[C@H](OCCCCO)O1	15	5	15	-22	7	6	.	.
CC(C)N(C(N)=NC(=O)OCc1ccccc1)C(C)C	-15	-7	.	.	.	.	.	.
CN1CC=C(c2ccccc2)N(c2ccccc2)C1=O	-18	11	.	.	.	.	.	.
CC(C)CNS(=O)(=O)c1ccc(CCC(=O)N2CCN(Cc3ccc4c(c3)OCO4)CC2)cc1	-5	45*	4	24	26	5	-5	16
Cc1nc(SCC(=O)Nc2nc3ccccc3s2)c(C#N)c(C)c1C	85*	99*	91*	88*	90*	90*	91*	109*
SMILES	NCOA2 inhibitor	COUP-TFII inh	SRC3 inh	LRH-1 inv ag	Gli-Sufu antag	SRC1 inh	VP16 Luc counter	COUP-TFII conf
COC(=O)c1cc2c(c3c4cc(F)ccc4n(C(=O)c4ccccc4)c13)C(=O)N(C1CCCCC1)C2	-5	-12	.	.	.	.	.	.
CCOC(=O)c1cc2c(=Cc3ccc(N(C)C)cc3)c3ccccc3n2[n+]1C	-25	58*	52	73*	76*	43	21*	49*
CCCNC1=C(N(C(C)=O)c2cccc(F)c2)C(=O)c2ccccc2C1=O	58*	57*	40	79*	85*	28	12	-2
CCN1CCN(Cc2ccc(NC(=O)c3cccc(-c4ccc5nc(NC(=O)C6CC6)sc5n4)c3)cc2C(F)(F)F)CC1	37	40*	.	.	.	.	11	40*
Cc1cnc(NC(=O)COc2ccccc2Cl)s1	34	41*	-12	-75	-70	-29	-28	4
COC(=O)[C@H]1C[C@@]2(Oc3ccc(Br)cc3)c3ccccc3N(C(=O)OC(C)(C)C)[C@H]2N1C(=O)OC(C)(C)C	5	0	.	.	.	.	.	.
O=C(N=C1N(Cc2ccccc2)[C@@H](Cc2ccccc2)[C@]2(C=C3CCCCC3n3c(=O)n(-c4ccccc4)c(=O)n32)N1C(=O)OCc1ccccc1)c1ccccc1 (stereo partly drawn)	-7	-13	.	.	.	.	.	.
CCC(/C=C1\Sc2ccc(OC)cc2N1CCO)=C\c1sc2ccc(OC)cc2[n+]1CCO	5	4	15	10	49	-10	.	.
CC(=O)Nc1ccc(OCC(=O)Nc2ccc(Cl)c(S(=O)(=O)N3CCOCC3)c2)cc1	34	65*	28	35	.	26	7	44*
CN(C)S(=O)(=O)c1cccc(NC(=O)c2ccc(COc3ccccc3)cc2)c1	13	63*	15	19	11	3	2	52*
COc1ccc(N/N=C(\C#N)C(N)=O)cc1	-8	-6	11	-4	-1	-1	.	.
NC(Cc1ccc(Cl)cc1)c1csc(NC(=O)NCC2CCCCC2)n1 (stereo not drawn)	60*	81*	12	-8	.	-4	2	0
O=C(CC1CS(=O)(=O)CC1CC(=O)Nc1ccc2c(c1)OCCO2)Nc1ccc2c(c1)OCCO2 (stereo not drawn)	34	69*	61	44	42	54	-7	30
